Screening data (PubChem)
GLA inh pH 4.5 – blocks human alpha-galactosidase A at pH 4.5; 230,000 tested, under 10 active; activity change, negative = inhibition, % at 105 µM; purified enzyme, 4-MU-alpha-Gal fluorescence, pH 4.5; P06280;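 further: 0% = full activity with enzyme and -100% = basal without enzyme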
GAA inh – alpha-glucosidase (human) inhibition. P10253. purified human GAA, 4-MU-alpha-glucoside fluorescence. Potency, µM (top dose mostly 76.9 µM), for the others: top-dose activity change, negative = inhibition, actives largely listed as inhibitors. 0.005% of 200,000 active;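 further: potency means the concentration at half of the fitted maximal effect; plate controls were uninhibited enzyme wells for no effect and no-enzyme background for full effect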
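Human enzyme at 4 nM with 400 uM 4-methylumbelliferyl-alpha-D-pyranoside, citrate/phosphate buffer pH 5.0, 0.005% Tween-20, 20 min at room temperature. Compounds up to 77 uM. 4-MU fluorescence (Ex 365/Em 440) read after NaOH/glycine stop; AC50 from Hill fit.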
aGlu spleen mod – lysosomal alpha-glucosidase (human) modulation; P10253; human spleen homogenate, 4-MU-alpha-glucoside fluorescence; Potency, µM (doses to about 79.9 µM), without a hit: top-dose activity change, negative = inhibition, usual class: inhibitors; 0.006% of 240,000 active; AID 2112;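 further: potency means the concentration at half of the fitted maximal effect; 0% = enzyme with vehicle and -100% = no enzyme basal signal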
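Enzyme source: human spleen homogenate, 1 ug/well. Buffer 50 mM citric acid/K phosphate pH 5.0, 0.01% Tween-20. 4-MU-alpha-glucoside 1 mM; 37 C x 40 min; NaOH/glycine stop; fluorescence.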
aGal spleen mod – inhibitors or activators of human alpha-galactosidase in spleen homogenate; P06280; Potency, µM (series often up to 80 µM), without a hit: at the highest dose activity change, negative = inhibition, hits mostly inhibitors; human spleen homogenate, 4MU-alpha-Gal fluorescence, 40 min; 0.008% of 240,000 active;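 further: potency means the concentration at half of the fitted maximal effect; 0% = enzyme with vehicle and -100% = no enzyme basal signal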
Target sequence (P06280 32-429 limits assumed): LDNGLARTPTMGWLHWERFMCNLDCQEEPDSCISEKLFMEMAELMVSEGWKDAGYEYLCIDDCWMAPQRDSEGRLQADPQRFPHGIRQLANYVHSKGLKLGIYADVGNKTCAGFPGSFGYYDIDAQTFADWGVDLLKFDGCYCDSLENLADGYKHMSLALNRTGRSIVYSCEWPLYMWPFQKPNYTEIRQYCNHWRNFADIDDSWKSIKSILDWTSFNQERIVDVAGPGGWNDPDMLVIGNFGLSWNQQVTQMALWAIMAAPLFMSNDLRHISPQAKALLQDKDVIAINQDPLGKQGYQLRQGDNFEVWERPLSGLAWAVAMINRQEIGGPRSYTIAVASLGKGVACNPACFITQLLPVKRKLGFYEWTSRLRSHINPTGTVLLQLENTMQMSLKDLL
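Human spleen homogenate (1 ug) was the enzyme source, with 4-methylumbelliferyl-alpha-D-galactopyranoside (1 mM final) in pH 5.0 citrate buffer with 0.01% Tween-20. Compounds were titrated; after 40 min at 37C, NaOH/glycine stop, 4-MU fluorescence read; AC50 from Hill fits.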
GAA glycogen mod – GAA glycogen-cleavage inhibition or activation; 0.38% of 300,000 active; Potency, µM (highest dose often 76.4 µM), without a hit: top-dose activity change, negative = inhibition, most hits filed as inhibitors; AID 2100; recombinant GAA, glycogen substrate, Amplex Red glucose oxidase fluorescence; P10253;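 further: potency means the concentration at half of the fitted maximal effect; 0% = full enzyme reaction and -100% = no-enzyme basal signal; the screen sought inhibitors and activators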
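Recombinant enzyme (4 nM final) with compounds titrated up to 77 uM and bovine liver glycogen (30 ug) in citrate pH 5.0, 0.01% Tween-20, 37 C 40 min. Released glucose detected by Amplex Red/glucose oxidase (Ex 573/Em 610); AC50 from Hill fits.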
N370S GC mod – inhibits or activates N370S mutant glucocerebrosidase. 0.092% of 330,000 active. AID 2101. Potency, µM (highest dose often 59.4 µM), without a hit: at the highest dose activity change, negative = inhibition, usual class: inhibitors. P04062. N370S GC spleen homogenate, 4MU-glucoside fluorescence;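 further: potency means the concentration at half of the fitted maximal effect; 0% = full enzyme activity and -100% = no enzyme basal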
Active calls of the source: *; ? = inconclusive; nt = no result given; [ ] = another dose, or the depositor's remark. Hits are enriched below; roughly 0.41% of the tested compounds scored in any of these assays. The call rests on the fitted dose curve; in most records, active means well fitted curve in the direction sought with a large enough effect; inconclusive means small, poorly fitted or top-dose-only effect, or another doubt; inactive means no such curve, though single readings can be large; an effect the other way counts as inactive or inconclusive.

SMILES	GLA inh pH 4.5	GAA inh	aGlu spleen mod	aGal spleen mod	GAA glycogen mod	N370S GC mod
Oc1ccccc1/C=N/Nc1cccc2cccnc12	5	-11%	-12%	-10%	7.9µM*	-13%
Cc1nnc(N/N=C/c2cc([N+](=O)[O-])c(N3CCC(C)CC3)cc2N2CCC(C)CC2)n1N	-11	?	-7%	1%	31µM*	-14%
Cc1cccc(CN2C(=O)c3ccccc3Sc3ccc(C(=O)NCCN4CCOCC4)cc32)c1	-16	-7%	1%	0%	-8%	14µM*
CCOc1ccc(NC(=O)Nc2cccs2)cc1	-3	-4%	-2%	3%	20µM*	7%
COc1ccc2c(CNCc3ccco3)c(C(=O)O)n(Cc3ccc(F)cc3Cl)c2c1	nt	nt	nt	nt	8%[76.3 µM]	nt
COc1cc(/C=N/Nc2ccc(C(=O)O)cc2)cc(OC)c1OC	-16	nt	2%	-16%	?	3%
CC1=C(C(=O)Nc2cccnc2)C(c2ccc(Cl)cc2)n2nc(SCc3ccccc3)nc2N1 (configuration not stated)	nt	nt	nt	nt	25µM*	nt
Cc1ccc(Nc2nc(-c3c(C)nc4ncccn34)cs2)cc1	-6	4%	-5%	-3%	?	-12%
COC(=O)c1ccc(NC(=S)Nc2ccc(O)cc2)cc1	-8	4%	7%	3%	7.9µM*	-16%
Cc1cc(NC(=O)CN2CCN(S(=O)(=O)c3ccc(Cl)cc3)CC2)no1	2	-6%	-4%	1%	1%	-3%
Cc1ccc(-c2nc3ccccn3c2Nc2ccccc2)o1	5	7%	9%	30%	7.9µM*	5%
CCCCCCCCCCCCCCCC(=O)C1=C(O)C(CO)OC1=O (configuration not stated)	nt	nt	1%	-6%	nt	2%
COc1cccc(CNS(=O)(=O)c2ccc(S(=O)(=O)N3CCCC3)cc2)c1	-13	1%	1%	2%	5µM*	7%
Nc1cc(CN2C(=O)c3ccccc3C2=O)cc(Cl)c1O	-7	-6%	1%	3%	7.9µM*	-8%
O=[N+]([O-])c1cc(C(F)(F)F)ccc1NCCc1c[nH]c2ccc(O)cc12	-17	-8%	-6%	1%	9.9µM*	13%
CCOc1cc(/C=N/Nc2nnc(C)n2N)ccc1O	nt	nt	nt	nt	11µM*	-13%
COc1ccc(-c2cc3ccccc3[nH]2)cc1	5	nt	-1%	1%	-5%	-16%
COc1cc(SC)ccc1C(=O)N1CCN(c2ccccc2)CC1	0	13%	-3%	4%	-12%	-3%
O=C1OC2(c3cc(I)c(O)c(I)c3Oc3c2cc(I)c(O)c3I)c2c(Cl)c(Cl)c(Cl)c(Cl)c21	nt	nt	1%	8%	nt	0%
